Entries with a potency or affinity are not part of this list. Calls of active or inactive are those of the source. No rule for the calls is given here.
Test: veev tc 83 cytopathic effect inhibition, infected cells, confirmatory (AID 624284)
Conditions: VEEV TC-83 infected cells; at 25 µM (top of the series)

SMILES | inhibition
CCN1CCN(Cc2nc3ccc(C(N)=O)cc3c(=O)n2-c2ccccc2)CC1 | -2.53% (inactive)
CCN1CCN(Cc2nc3cc([N+](=O)[O-])ccc3c(=O)n2-c2ccccc2)CC1 | 3.1% (inactive)
NS(=O)(=O)c1ccc(-n2c(-c3ccccc3)nc3ccc(Br)cc3c2=O)cc1 | 10.7% (inactive)
CCN1CCN(Cc2nc3cccc([N+](=O)[O-])c3c(=O)n2-c2ccccc2)CC1 | -2.17% (inactive)
CCN1CCN(Cc2nc3ccc([N+](=O)[O-])cc3c(=O)[nH]2)CC1 | -1%
CCN1CCN(Cc2nc3ccc([N+](=O)[O-])cc3c(=O)n2C(C)C)CC1 | -1% (inactive)
CCN1CCN(Cc2nc3ccc(C(=O)N(C)C)cc3c(=O)n2-c2ccccc2)CC1 | 3.63% (inactive)

Source: PubChem BioAssay AID624284 (Southern Research Specialized Biocontainment Screening …, 2012)
